Here are results for one molecule from ChEMBL document CHEMBL2218924, “A broad activity screen in support of a chemogenomic map for kinase signalling research and drug discovery” (Biochem J, 2013).

In assay [1] the target is Tyrosine-protein kinase SYK (Homo sapiens) (UniProt P43405). The conditions noted are these: at 10 µM.
The target of assay [2] is T1, Mitogen-activated protein kinase kinase kinase 7 (Homo sapiens) (UniProt O43318).
T1 sequence (whole entry): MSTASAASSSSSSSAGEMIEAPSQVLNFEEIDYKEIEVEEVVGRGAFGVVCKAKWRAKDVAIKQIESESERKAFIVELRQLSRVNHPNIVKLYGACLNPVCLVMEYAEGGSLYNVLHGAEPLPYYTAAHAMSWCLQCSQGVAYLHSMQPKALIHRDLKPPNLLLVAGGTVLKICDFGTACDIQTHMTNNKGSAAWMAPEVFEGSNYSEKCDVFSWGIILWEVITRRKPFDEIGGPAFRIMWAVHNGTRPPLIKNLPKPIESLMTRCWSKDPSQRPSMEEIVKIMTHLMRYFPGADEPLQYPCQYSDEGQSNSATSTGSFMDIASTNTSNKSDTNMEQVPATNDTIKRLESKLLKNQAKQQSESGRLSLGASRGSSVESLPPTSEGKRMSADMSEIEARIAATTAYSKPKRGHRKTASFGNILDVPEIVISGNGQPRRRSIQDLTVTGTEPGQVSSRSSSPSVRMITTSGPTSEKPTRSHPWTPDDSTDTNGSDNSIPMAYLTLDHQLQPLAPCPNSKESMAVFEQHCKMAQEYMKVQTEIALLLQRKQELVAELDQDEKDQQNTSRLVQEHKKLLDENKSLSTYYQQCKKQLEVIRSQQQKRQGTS
The conditions noted are these: at 1 µM.

The target of assay [3] is T1, Mitogen-activated protein kinase kinase kinase 7 (Homo sapiens). The settings on record: at 10 µM.
The target of assay [4] is T2, Serine/threonine-protein kinase TAO1 (Homo sapiens) (UniProt Q7L7X3).
T2 sequence (whole entry): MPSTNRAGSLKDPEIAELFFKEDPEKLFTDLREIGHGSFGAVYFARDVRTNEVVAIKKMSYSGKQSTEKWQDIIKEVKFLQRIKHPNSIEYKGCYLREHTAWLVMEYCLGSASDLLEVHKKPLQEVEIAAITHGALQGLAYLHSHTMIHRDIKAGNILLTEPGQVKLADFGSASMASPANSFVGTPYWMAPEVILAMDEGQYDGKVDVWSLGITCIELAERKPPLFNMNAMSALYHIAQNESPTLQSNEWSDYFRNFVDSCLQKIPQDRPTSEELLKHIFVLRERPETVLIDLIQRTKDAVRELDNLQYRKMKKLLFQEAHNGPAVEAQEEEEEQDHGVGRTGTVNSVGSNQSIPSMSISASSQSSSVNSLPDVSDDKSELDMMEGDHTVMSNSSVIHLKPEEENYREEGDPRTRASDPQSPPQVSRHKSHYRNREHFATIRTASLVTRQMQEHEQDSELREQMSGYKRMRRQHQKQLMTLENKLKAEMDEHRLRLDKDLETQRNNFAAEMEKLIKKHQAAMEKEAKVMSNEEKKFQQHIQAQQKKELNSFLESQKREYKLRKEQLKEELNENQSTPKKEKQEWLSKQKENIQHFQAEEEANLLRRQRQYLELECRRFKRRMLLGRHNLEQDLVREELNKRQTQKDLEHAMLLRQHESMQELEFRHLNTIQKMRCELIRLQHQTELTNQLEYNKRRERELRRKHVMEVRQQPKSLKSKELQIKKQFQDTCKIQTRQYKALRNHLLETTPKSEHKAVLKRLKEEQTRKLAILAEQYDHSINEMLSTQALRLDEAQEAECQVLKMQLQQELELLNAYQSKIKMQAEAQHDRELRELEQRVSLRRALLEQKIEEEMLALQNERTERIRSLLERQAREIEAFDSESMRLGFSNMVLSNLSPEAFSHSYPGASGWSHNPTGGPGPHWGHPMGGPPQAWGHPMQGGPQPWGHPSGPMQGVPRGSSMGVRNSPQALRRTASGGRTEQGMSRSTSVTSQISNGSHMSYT
The settings on record: at 1 µM.

In assay [5] the target is T2, Serine/threonine-protein kinase TAO1 (Homo sapiens). The conditions noted are these: at 10 µM.
For assay [6], the target named is T3, Serine/threonine-protein kinase TAO2 (Homo sapiens) (UniProt Q9UL54).
T3 sequence (whole entry): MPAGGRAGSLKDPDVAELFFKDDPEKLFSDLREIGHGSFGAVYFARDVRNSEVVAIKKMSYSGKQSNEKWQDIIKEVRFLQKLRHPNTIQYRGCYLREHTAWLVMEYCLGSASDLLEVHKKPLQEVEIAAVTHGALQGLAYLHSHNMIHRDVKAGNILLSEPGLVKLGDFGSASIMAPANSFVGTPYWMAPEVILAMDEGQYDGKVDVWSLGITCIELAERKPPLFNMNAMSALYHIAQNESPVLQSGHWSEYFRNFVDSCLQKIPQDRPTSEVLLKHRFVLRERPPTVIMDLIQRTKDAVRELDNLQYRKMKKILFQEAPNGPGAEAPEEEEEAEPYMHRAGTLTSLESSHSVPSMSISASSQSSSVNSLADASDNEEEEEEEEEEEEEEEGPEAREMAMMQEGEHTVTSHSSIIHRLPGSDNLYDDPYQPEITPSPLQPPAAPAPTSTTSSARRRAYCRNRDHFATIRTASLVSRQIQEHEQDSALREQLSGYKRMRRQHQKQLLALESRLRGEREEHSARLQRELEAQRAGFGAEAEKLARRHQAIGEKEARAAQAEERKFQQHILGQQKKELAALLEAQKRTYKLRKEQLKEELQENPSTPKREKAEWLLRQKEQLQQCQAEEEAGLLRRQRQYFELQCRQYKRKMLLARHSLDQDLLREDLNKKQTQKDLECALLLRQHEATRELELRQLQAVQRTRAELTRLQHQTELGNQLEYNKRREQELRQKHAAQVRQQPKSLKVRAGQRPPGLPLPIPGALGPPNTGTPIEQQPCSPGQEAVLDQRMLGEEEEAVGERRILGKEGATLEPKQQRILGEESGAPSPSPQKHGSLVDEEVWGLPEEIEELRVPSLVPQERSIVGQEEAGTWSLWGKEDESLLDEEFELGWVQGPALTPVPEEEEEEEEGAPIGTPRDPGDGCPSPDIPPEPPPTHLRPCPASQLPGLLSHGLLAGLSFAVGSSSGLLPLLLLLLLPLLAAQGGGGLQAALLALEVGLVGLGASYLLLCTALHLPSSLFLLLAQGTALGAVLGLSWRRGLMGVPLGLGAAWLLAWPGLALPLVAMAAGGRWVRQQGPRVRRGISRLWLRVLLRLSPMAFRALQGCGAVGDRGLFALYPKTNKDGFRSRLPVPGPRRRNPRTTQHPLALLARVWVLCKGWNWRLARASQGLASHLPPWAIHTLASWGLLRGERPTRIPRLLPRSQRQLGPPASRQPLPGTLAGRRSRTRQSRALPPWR
The conditions noted are these: at 1 µM.

Assay [7] concerns the target T3, Serine/threonine-protein kinase TAO2 (Homo sapiens). The settings on record: at 10 µM.
For assay [8], the target named is T4, Serine/threonine-protein kinase TAO3 (Homo sapiens) (UniProt Q9H2K8).
T4 sequence (whole entry): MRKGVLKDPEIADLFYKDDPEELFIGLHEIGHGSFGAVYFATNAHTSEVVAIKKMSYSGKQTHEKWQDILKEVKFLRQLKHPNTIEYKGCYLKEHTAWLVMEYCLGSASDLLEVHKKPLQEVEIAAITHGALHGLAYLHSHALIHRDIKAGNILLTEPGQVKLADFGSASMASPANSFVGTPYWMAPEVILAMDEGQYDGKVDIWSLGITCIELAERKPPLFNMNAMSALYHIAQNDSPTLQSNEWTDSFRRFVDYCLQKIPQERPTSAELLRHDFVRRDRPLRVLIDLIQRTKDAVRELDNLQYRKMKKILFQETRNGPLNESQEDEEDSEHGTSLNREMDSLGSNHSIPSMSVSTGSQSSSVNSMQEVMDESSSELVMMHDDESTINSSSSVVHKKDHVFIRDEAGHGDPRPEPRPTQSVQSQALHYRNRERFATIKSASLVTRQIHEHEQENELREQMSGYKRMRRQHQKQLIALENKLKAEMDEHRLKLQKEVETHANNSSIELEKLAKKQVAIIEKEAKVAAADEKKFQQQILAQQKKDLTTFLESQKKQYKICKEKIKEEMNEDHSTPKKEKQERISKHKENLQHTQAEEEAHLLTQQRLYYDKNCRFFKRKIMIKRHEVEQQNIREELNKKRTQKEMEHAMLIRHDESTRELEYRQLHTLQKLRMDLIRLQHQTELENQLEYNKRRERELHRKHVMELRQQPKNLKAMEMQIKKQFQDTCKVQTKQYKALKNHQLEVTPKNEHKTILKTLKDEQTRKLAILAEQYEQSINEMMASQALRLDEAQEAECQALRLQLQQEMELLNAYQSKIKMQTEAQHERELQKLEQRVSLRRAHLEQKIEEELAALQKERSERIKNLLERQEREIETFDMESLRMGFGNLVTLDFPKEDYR
The conditions noted are these: at 1 µM.

Assay [9] deals with T4, Serine/threonine-protein kinase TAO3 (Homo sapiens). The settings on record: at 10 µM.
For assay [10], the target named is T5, Serine/threonine-protein kinase TBK1 (Homo sapiens) (UniProt Q9UHD2).
T5 sequence (whole entry): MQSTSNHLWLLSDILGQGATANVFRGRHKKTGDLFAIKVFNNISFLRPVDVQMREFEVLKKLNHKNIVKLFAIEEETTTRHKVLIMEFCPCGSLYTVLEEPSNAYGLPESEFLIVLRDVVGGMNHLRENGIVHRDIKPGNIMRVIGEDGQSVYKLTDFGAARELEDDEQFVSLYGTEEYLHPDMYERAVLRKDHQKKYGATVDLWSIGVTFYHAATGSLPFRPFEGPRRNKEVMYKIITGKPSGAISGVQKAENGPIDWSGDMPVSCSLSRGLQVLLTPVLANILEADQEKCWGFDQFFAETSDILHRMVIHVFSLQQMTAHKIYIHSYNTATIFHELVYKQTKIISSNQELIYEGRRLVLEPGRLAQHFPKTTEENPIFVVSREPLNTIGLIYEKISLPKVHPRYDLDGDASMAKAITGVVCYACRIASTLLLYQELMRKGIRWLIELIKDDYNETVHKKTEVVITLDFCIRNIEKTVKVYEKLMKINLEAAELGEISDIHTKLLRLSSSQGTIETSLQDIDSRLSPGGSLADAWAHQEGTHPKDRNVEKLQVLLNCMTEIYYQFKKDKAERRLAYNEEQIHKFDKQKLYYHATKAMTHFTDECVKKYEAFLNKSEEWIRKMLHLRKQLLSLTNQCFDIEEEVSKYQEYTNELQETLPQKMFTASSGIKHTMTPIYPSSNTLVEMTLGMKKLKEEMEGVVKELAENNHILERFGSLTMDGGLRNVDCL
The conditions noted are these: at 1 µM.

In the case of `CC(C)n1cnc2c(NCc3ccccc3)nc(NCCCO)nc21`, the residual activity in assay [1] was found to be 105%; in assay [2], 96%; in [3], 92%; in assay [4] it was 87%; in assay [5], 81%; in [6], 100%. Moreover, the residual activity in assay [7] came to 101%; in [8], 97%; in assay [9] it was 88%; in assay [10] it was 79%.
